Compound activity as filed in PubChem.
Most compounds without a hit are left out; they make up all but 2.2% or so of the library.
Hsp70 act = switches on Hsp70 transcription; HeLa Hsp70 promoter luciferase reporter, luminescence; scaled: vehicle 0, proteasome-inhibitor control 100%; activation, % at 10 µM; 200,000 compounds, 0.04% hits; AID 1203;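 active = activation above the mean across all tested compounds plus 3 SD, cutoff set per campaign, cut at about 5.5% in these data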
SMARCA2 act = activators of SMARCA2 function; MG213 cells, MMTV-luciferase reporter, dexamethasone, overnight; activation, % at 9.1 µM; 370,000 compounds, 1% hits; AID 652017; in the data active = activation above about 7.8%
GAA850 FXN act = increases GAA850 frataxin promoter reporter activity. HEK293 lucGAA850 FXN promoter luciferase reporter, 24 h; percent of 10 µM SAHA response. activation, % at 6 µM. 360,000 compounds, 0.56% hits;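 active = activation above the average of all compounds screened plus 3 SD, cutoff fixed separately per campaign, cut at about 7.5% in these data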
HIF act = HIF pathway transcriptional activation; U2OS HRE-luciferase reporter, luminescence; normalized: DMSO 0%, desferrioxamine 100%; activation, % at 7.5 µM (by protocol); 300,000 compounds, 0.32% hits; AID 1910;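 active = mean activation of at least 10% of the iron chelator positive control signal, with at least half of replicates also reaching 10%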
GalR3 antag = human GalR3 antagonism; 360,000 compounds, 0.44% hits; HEK293 GalR3-CNG cAMP membrane potential fluorescence; galR3 body fused to GalR1 C-terminus; AID 651719; inhibition, % at 3 µM;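 active = inhibition above the screen-wide average plus 3 SD, cut at about 13% in these data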;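 also: forskolin and galanin both at EC90 stimulate the cells; cAMP rise reported by CNG channel membrane potential dye signal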
Target sequence (O60755 1-299 limits assumed): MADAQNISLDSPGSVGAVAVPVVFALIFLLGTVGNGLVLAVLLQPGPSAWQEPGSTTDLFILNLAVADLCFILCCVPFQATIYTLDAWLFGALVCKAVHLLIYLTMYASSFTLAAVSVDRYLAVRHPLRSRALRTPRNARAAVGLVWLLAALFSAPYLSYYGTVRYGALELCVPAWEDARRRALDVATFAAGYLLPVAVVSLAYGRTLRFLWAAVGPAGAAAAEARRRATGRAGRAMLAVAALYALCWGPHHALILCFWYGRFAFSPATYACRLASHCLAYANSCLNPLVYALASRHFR
GalR3 antag conf = GalR3 (human) antagonism, confirmation | HEK293 GalR3 CNG cAMP biosensor, membrane potential fluorescence; galR3 fused to GalR1 carboxy tail; challenged with forskolin and galanin at EC90 | inhibition, % at 3 µM | AID 652245 | 1,600 compounds, 59% hits | shares compounds with GalR3 antag;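 active = inhibition above the primary screen's cutoff, the mean inhibition of all screened compounds plus 3 SD, cut at about 13% in these data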
HEK-CNG parental = acts as nonspecific agonist in parental HEK-CNG cells; 1,600 compounds, 10% hits; shares compounds with GalR3 antag; HEK293-CNG parental cells, cAMP membrane potential fluorescence; normalised: DMSO wells 0%, forskolin wells 100%; activation, % at 3 µM; in the data active = activation above about 1.3%
A number is an active result; - = inactive; . = not tested or not shown; ! = repeats disagree.

SMILES | Hsp70 act | SMARCA2 act | GAA850 FXN act | HIF act | GalR3 antag | GalR3 antag conf | HEK-CNG parental
CN1OC[C@@H]2CN(C(=S)Nc3cc(C(F)(F)F)cc(C(F)(F)F)c3)[C@H](c3ccccc3Br)C[C@@H]21 | . | - | . | . | - | . | .
O=C(NCCN1CCOCC1)C1CCN(c2ncnc3c2sc2cccc(F)c23)CC1 | - | - | - | - | 15 | - | -
CC(=O)NCCc1ccc(C(=O)COC(=O)c2ccc(C)s2)cc1 | . | - | - | . | - | . | .
CCOc1cc(C2NC(=O)NC(C)=C2C(=O)OCc2ccccc2)ccc1O (stereo not given) | - | - | - | - | 13 | 15 | -
CC(Nc1ncnc2ccccc12)c1ccccc1 (stereo not given) | . | - | - | - | 96 | 106 | -
Cc1ccc2c(c1)cc(CN(CCc1ccccc1)C(=O)N1CCOCC1)c1nnnn12 | - | - | - | - | - | . | .
c1csc(CNc2ncnc3sccc23)c1 | - | - | - | - | 61 | 88 | -
CCN(CC)S(=O)(=O)c1cccc(NC(=O)COC(=O)c2[nH]c(C)c(C(C)=O)c2C)c1 | . | - | - | . | 28 | 97 | -
COC(=O)c1sc(N2C(=O)C(O)=C(C(=O)c3ccc(C)o3)C2c2ccc([N+](=O)[O-])cc2)nc1C (stereo not given) | . | - | - | - | - | . | .
O=C(Cn1nnc(N2CCCCC2)n1)NN=Cc1ccccc1O | . | - | . | . | - | . | .
COC(=O)[C@@]12CCCCC=C1N(CCc1ccc(Cl)cc1)C(=O)[C@H]2CC(=O)NCCCCc1ccccc1 | . | - | . | . | . | . | .
Cc1cc(CNC(=O)c2cccc([N+](=O)[O-])c2C)c2ccccc2n1 | - | - | - | - | 33 | 53 | -
CCOC(=O)c1ccc(NC(=O)c2nc[nH]c2C(=O)NC2CCN(C(=O)OC(C)(C)C)CC2)cc1 | . | - | - | - | 17 | - | -
CCc1c(C)nc2ncnn2c1NCCc1ccc(OC)c(OC)c1 | - | - | - | - | - | . | .
Cc1ccc2nc(-c3ccc(CN4CCC5(CC4)CNc4ccccc45)cc3)c(-c3ccccc3)nc2c1 | . | - | . | . | - | . | .
CCOC(=O)[C@]12CCCC3=C1N(CCC3)C(=O)[C@@H](CC(=O)N1CCN(C(=O)C3CC3)CC1)C2 | . | - | . | . | . | . | .
CC1CCN(CCCNS(=O)(=O)c2cc3c(cc2Br)CCN3C(=O)C2CC2)CC1 | . | - | . | . | . | . | .
CCOc1cc(NC(=S)NCc2ccco2)c(OCC)cc1NC(C)=O | - | - | - | - | - | . | .
COc1cc2c(cc1OC)/C(=C/C(=O)c1ccc(OC)c([N+](=O)[O-])c1)NCC2 | . | - | - | - | 19 | 25 | -
C#CCN1C(=O)[C@]2(NCCc3c2[nH]c2ccc(OC)cc32)c2ccccc21 | . | - | . | . | . | . | .
COc1ccc(C(=O)NC(=S)Nc2ccc(CN3CCCCC3)cc2)cc1Cl | - | - | - | - | 15.3 | - | 9.7
CC(C)(C)c1ccc(-c2cn(-c3ccc(Br)cc3)c3[n+]2CCCS3)cc1 | - | - | - | - | 25 | 60 | 1.7
CCCn1nc(C(=O)NNC(=O)CCCOc2ccc(OC)cc2)c2ccccc2c1=O | . | - | - | . | 58 | 44 | -
COC(=O)c1cc(-c2ccc(OC)cc2)on1 | - | - | - | - | - | . | .
FC(F)(F)c1ccccc1Cc1c(-c2ccco2)nc2c3ccccc3ccn12 | . | - | . | . | 19 | 35 | -
SMILES | Hsp70 act | SMARCA2 act | GAA850 FXN act | HIF act | GalR3 antag | GalR3 antag conf | HEK-CNG parental
CCOc1ccc(CN(C(=O)c2cc(=O)c3cc(C)cc(C)c3o2)C2CCS(=O)(=O)C2)cc1 (stereo not given) | . | - | - | - | 17 | - | -
CC(=O)Nc1cccc(NC(=O)c2cccc3cccnc23)c1 | . | - | - | - | - | . | .
O=C1[C@H]2[C@@H](c3ccc(F)cc3)N3C(=O)N(c4cccc(Cl)c4)C(=O)[C@@]3(Cc3ccc(Cl)cc3)[C@H]2C(=O)N1C1CCCCC1 | . | - | - | - | - | . | .
CCCCNC(=O)COC(=O)c1ccccc1F | . | - | - | - | 19 | - | -
O=C(O)C(=O)/C(=C\c1ccccc1)c1ccc2ccccc2n1 | - | - | - | - | - | . | .
NS(=O)(=O)c1ccc(CCNC(=O)CN2CCC(Cc3ccccc3)CC2)cc1 | - | - | - | - | 14.7 | - | -
Cc1ccc2oc(-c3cccc(NC(=O)Cn4cnc5c(=O)n(C)c(=O)n(C)c54)c3)nc2c1 | - | . | . | - | . | . | .
COc1ccc(CNC(=O)Cc2nn(C)c(=O)c3ccccc23)cc1 | - | - | - | . | 34 | 29 | -
